Measured values reported in paper PMC7826789 (International Journal of Molecular Sciences, 2021).

Tested on: MAPKAPK5
Details: Compound Concentration (nM):1000
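Further: KINOMEscan scanMAX binding as percent activity remaining versus control; lower means stronger binding.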

How did the “Percent Control” value turn out when `CC(C)COC(=O)c1ccc2c(c1)/C(=C/Nc1ccc(S(N)(=O)=O)cc1)C(=O)N2` [GW416981X] was run?
The value was 100%.

With `Cl.c1ccc(Cc2nc3ccc(Nc4ncnc5ccccc45)cc3[nH]2)cc1` [GR269666A] as the compound, how does the “Percent Control” value read?
Its value is 100%.

`CCn1c(-c2nonc2N)nc2c(C#CC(C)(C)O)nc(OCCNC)cc21.Cl` [GSK949675] was tested. Which “Percent Control” value did it give?
The value was 100%.

`COc1cc2ncn(-c3cc(O[C@H](C)c4ccccc4Cl)c(C(N)=O)s3)c2cc1OC` [GSK237701A] was tested. Which “Percent Control” value did it give?
Its value is 100%.

With `COc1cccc(-n2ncc3c(N/N=C/c4ccncc4)ncnc32)c1` [GW784752X] as the compound, how does the “Percent Control” value read?
The value was 89%.

For `C[C@@H](Oc1cc(-n2cnc3ccc(OC4CCN(C)CC4)cc32)sc1C(N)=O)c1ccccc1Cl` [GSK579289A], which “Percent Control” value is on record?
The value was 100%.

How did the “Percent Control” value turn out when `Cl.O=C(Nc1ccc(Oc2ccc3[nH]c(NC(=O)c4ccccc4)nc3c2)cc1)Nc1cc(C(F)(F)F)ccc1F` [GW709042A] was run?
The value was 100%.

How did the “Percent Control” value turn out when `C/C(Nc1ccc(S(N)(=O)=O)cc1)=C1/C(=O)Nc2ccccc21` [GW335962X] was run?
Its value is 100%.

Tested on: MARK1
Details: Compound Concentration (nM):1000

`Cl.O=S1CCN(Cc2ccc(-c3ccc4ncnc(Nc5ccc(OCc6ccccc6)c(F)c5)c4c3)o2)CC1` [GW576924A] was tested. Which “Percent Control” value did it give?
Its value is 91%.

Which “Percent Control” value does the source give for `COc1ccc2[nH]c3c4[nH]c5ccc(OC)cc5c4c4c(c3c2c1)C(=O)NC4=O` [GW296115X] here?
The value was 100%.

For `COc1cc2ncnc(Nc3ccc4c(cnn4Cc4ccccc4)c3)c2cc1OC.Cl` [GW282449A], which “Percent Control” value is on record?
The value was 100%.

For `COc1cc(C=NNc2ncnc3c2cnn3-c2ccccc2)ccc1O` [GW513184X], which “Percent Control” value is on record?
Its value is 97%.

With `COc1ccccc1-c1cc(/C=C2\C(=O)Nc3ncc(Br)cc32)cc(Br)c1O` [GW442130X] as the compound, how does the “Percent Control” value read?
Its value is 81%.

For `CN1CCN(C(=O)c2ccc(NC(=O)Nc3ccc(N(C)c4ccnc(Nc5ccc(CS(C)(=O)=O)cc5)n4)cc3)cc2)CC1.Cl` [GW830263A], which “Percent Control” value is on record?
Its value is 44%.

With `O=C1Nc2ccc(C(=O)c3ccco3)cc2C1=Cc1cc(Cl)c(O)c(Cl)c1` [GW406108X] as the compound, how does the “Percent Control” value read?
The value was 63%.

Which “Percent Control” value does the source give for `COc1cc(/C=N/Nc2ncnc3[nH]ncc23)ccc1O` [GW578748X] here?
Its value is 79%.

`Cc1cc(O)cc(C)c1/C=C/c1cncc(C(N)=O)c1` [GW435821X] was tested. Which “Percent Control” value did it give?
Its value is 100%.

`CCS(=O)(=O)c1ccc(OC)c(Nc2ncc(-c3cccc(F)c3)o2)c1` [GW621970X] was tested. Which “Percent Control” value did it give?
Its value is 96%.

Which “Percent Control” value does the source give for `Cl.O=C(Nc1ccc(Oc2ccc3[nH]c(NC(=O)c4ccco4)nc3c2)cc1)Nc1cc(C(F)(F)F)ccc1F` [GW683134A] here?
The value was 100%.

Which “Percent Control” value does the source give for `Nc1ncnc2occ(-c3ccc(NC(=O)Nc4cc(C(F)(F)F)ccc4F)cc3)c12` [GW770249X] here?
The value was 83%.

With `O=C(Nc1n[nH]c2nc(-c3ccc(O)cc3)c(Br)cc12)C1CC1` [SB-725317] as the compound, how does the “Percent Control” value read?
Its value is 95%.

`CC1=C(C(=O)Nc2ccc3[nH]ncc3c2)C(c2ccc(Cl)c(Cl)c2)CC(=O)N1` (stereo not shown) [GSK299115A] was tested. Which “Percent Control” value did it give?
Its value is 100%.

For `NS(=O)(=O)c1ccc(N/N=C2\C(=O)Nc3ccc(Cl)cc32)cc1` [GW280670X], which “Percent Control” value is on record?
Its value is 100%.

`CC1=C(C(=O)Nc2ccc3[nH]ncc3c2)C(c2ccc3ccccc3c2)CC(=O)N1` (stereo not shown) [GSK270822A] was tested. Which “Percent Control” value did it give?
Its value is 91%.

`COc1cccc(-c2c[nH]c3c(N/N=C/c4ccncc4)ncnc23)c1` [GW814408X] was tested. Which “Percent Control” value did it give?
The value was 89%.

`NS(=O)(=O)c1ccc(N/N=C2\C(=O)Nc3ccc(C(=O)NCCc4c[nH]cn4)cc32)cc1` [GW300660X] was tested. Which “Percent Control” value did it give?
The value was 90%.

Which “Percent Control” value does the source give for `CN(C)CCNC(=O)Nc1ccc(N(C)c2ccnc(Nc3ccc(CS(C)(=O)=O)cc3)n2)cc1.Cl` [GW830900A] here?
Its value is 84%.

How did the “Percent Control” value turn out when `COc1ccc2cc(-c3c(-c4ccncc4)nc(-c4ccc(S(C)(=O)=O)cc4C)n3C)ccc2c1` [SB-633825] was run?
Its value is 88%.

For `NS(=O)(=O)c1ccc(N/N=C2\C(=O)Nc3ccc(-c4cnco4)cc32)cc1` [GW276655], which “Percent Control” value is on record?
The value was 44%.

Which “Percent Control” value does the source give for `CN(C)c1cc2c(Nc3ccc4c(cnn4Cc4ccccc4)c3)ncnc2cn1` [GW282974X] here?
The value was 100%.

Which “Percent Control” value does the source give for `COc1ccc2c(-c3ccnc(Nc4cccc(OC(F)(F)F)c4)n3)cnn2n1` [GW810372X] here?
Its value is 100%.

How did the “Percent Control” value turn out when `Cl.O=C(O[C@H]1CN[C@H](C#Cc2cc3ncnc(Nc4ccc5c(cnn5Cc5ccccc5)c4)c3s2)C1)N1CCOCC1` [GSK200398A] was run?
Its value is 100%.

`CCS(=O)(=O)c1ccc(OC)c(Nc2ncc(-c3cccc(OC)c3)o2)c1` [GW580509X] was tested. Which “Percent Control” value did it give?
Its value is 100%.

For `CCc1ccc(Oc2nccc(-c3c(-c4ccc(F)cc4)ncn3C3CCNCC3)n2)cc1` [SB-242719], which “Percent Control” value is on record?
The value was 69%.
